IMPase Li inh: IMPase inhibition in cells with lithium potentiation. CHO-M1 cells, IP1 TR-FRET (IP-One), carbachol + lithium. Potency, µM (doses to about 59.4 µM), inactives show at the top dose activity, negative = IMPase inhibition, most hits filed as inhibitors. 0.35% of 210,000 active. AID 1457;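 note: IP1 builds up when IMPase is blocked and the TR-FRET signal falls; potency is the fitted concentration of half-maximal effect; plate controls were basal vehicle for no effect and high inhibitor control for full effect; nearly all actives have a fitted effect of over 50% in size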
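Lithium-sensitised IP1 accumulation assay; M1-expressing CHO cells treated 30 min at 37C with compound. Competitive antibody detection by time-resolved FRET followed a 10 min room-temperature lysis step.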
HPGD block: inhibitors of human 15-hydroxyprostaglandin dehydrogenase (HPGD). P15428. purified HPGD, NADH fluorescence kinetic, PGE2 substrate. Potency, µM, for inactives: at the top dose activity change, negative = inhibition, usual class: inhibitors. 4.3% of 150,000 active. AID 894; active = well fitted inhibition curve with a large enough effect, not every such curve was filed as active; inconclusive = small, poorly fitted or top-dose-only effect, or another doubt; inactive = no such curve, though single readings can be large or run the other way; note: potency is the fitted concentration of half-maximal effect
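NADH formation kinetics: reaction with 30 uM PGE2 and 1 mM NAD+ (final), 20 nM enzyme, Tris-HCl pH 8 with Tween 20, after 15 min compound preincubation at room temperature. Fluorescence change, last versus first of five reads.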
ALDH1A1 inh: blocks purified human ALDH1A1 activity | P00352 | Purified ALDH1A1, NADH fluorescence, propionaldehyde substrate | Potency, µM (doses to about 75.3 µM), for inactives: at the top dose activity, negative = inhibition, actives largely listed as inhibitors | 7.3% of 220,000 active; active = well fitted inhibition curve with a large enough effect, not every such curve was filed as active; inconclusive = small, poorly fitted or top-dose-only effect, or another doubt; inactive = no such curve, though single readings can be large or run the other way;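 note: potency is the fitted concentration of half-maximal effect; plate controls were no enzyme wells and a reference inhibitor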
Target sequence (P00352 whole entry, looked up): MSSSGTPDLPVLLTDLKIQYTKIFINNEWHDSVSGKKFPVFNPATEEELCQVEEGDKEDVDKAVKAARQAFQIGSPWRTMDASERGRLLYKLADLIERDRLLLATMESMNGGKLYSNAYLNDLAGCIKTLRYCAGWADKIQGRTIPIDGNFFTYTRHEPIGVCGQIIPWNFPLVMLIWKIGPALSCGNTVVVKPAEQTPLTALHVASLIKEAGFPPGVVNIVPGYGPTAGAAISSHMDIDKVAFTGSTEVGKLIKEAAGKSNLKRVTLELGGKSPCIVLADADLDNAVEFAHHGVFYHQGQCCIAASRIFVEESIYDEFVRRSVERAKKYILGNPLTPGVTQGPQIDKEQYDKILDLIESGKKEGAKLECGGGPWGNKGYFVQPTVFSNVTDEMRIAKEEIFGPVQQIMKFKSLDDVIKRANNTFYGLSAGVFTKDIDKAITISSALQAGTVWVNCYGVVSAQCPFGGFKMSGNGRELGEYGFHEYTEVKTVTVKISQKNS
12-hLO inh: blocks human 12-lipoxygenase activity. P18054. purified 12-hLO, xylenol orange hydroperoxide absorbance. Potency, µM (doses to about 57.1 µM), without a hit: top-dose activity change, negative = inhibition, usual class: inhibitors. 0.12% of 150,000 active; note: potency is the fitted concentration of half-maximal effect; nearly all actives have a fitted effect of over 55% in size
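Purified human 12hLO (150 nM final) was preincubated with compounds for 15 min at room temperature in 25 mM Hepes pH 7.0, 0.01% Triton X-100, then reacted with 40 uM arachidonic acid for 30 min. Hydroperoxide was detected with ferrous iron/xylenol orange.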
IMPase inh: membrane-permeable compound that blocks inositol monophosphatase; CHO-M1 cells, IP1 accumulation, HTRF TR-FRET ratio; inhibition (IP1 accumulation), % at 46.1 µM; 120,000 tested, under 10 active; AID 901; active = well fitted curve in the direction sought with a large enough effect in the signal ratio, not every such curve was filed as active; inconclusive = small, poorly fitted or top-dose-only effect, or a change in a side signal; inactive = no such curve, though single readings can be large or run the other way; the % refers to the signal ratio;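 note: cells stimulated with carbachol in lithium chloride buffer; plate controls were DMSO basal wells for no effect and reference inhibitor wells for full effect; higher means more IMPase inhibition seen as more IP1 and lower FRET ratio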
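In this qHTS, compounds (final up to 46 uM) act on CHO-M1 cells that are then activated through the M1 receptor with carbachol, in pH 7.4 buffer containing 50 mM LiCl, for 30 min. IP1 accumulation is quantified by the IP-One immunoassay.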
NPSR antag: neuropeptide S receptor (human) antagonism, cAMP | CHO-NPSR cells, cAMP TR-FRET, antagonist mode | Potency, µM (top dose mostly 38.3 µM), without a hit: at the highest dose activity change, negative = inhibition, actives largely listed as inhibitors | 1% of 220,000 active; note: potency is the fitted concentration of half-maximal effect; nearly all actives have a fitted effect of over 50% in size
The depositor's hits bear a star; ? = inconclusive; / = no result given; [ ] = dose if it differs, or a comment. Most compounds without a hit are left out; they make up all but 8.9% or so of the library. Unless noted, calls come from the whole dose curve; as a rule, active = well fitted curve in the direction sought with a large enough effect; inconclusive = small, poorly fitted or top-dose-only effect, or another doubt; inactive = no such curve, though single readings can be large; an effect the other way counts as inactive or inconclusive. Unless noted, % is set by controls: 0 for no effect and ±100 for the full control effect.

SMILES	IMPase Li inh	HPGD block	ALDH1A1 inh	12-hLO inh	IMPase inh	NPSR antag
CC1=NN(C(N)=S)C(=O)C1N=Nc1ccc(C)cc1C (stereo not drawn)	15%[38.3 µM]	-10%	10µM*	-18%	-1	-9%[46.1 µM]
COCCNC(=O)C(=O)N/N=C/c1ccc(C(=O)OC)cc1	3%	/	2%	/	/	3%
COc1ccc2cc(C(=O)NCC(=O)O)sc(=O)c2c1OC	-3%[38.3 µM]	-11%	5%	2%	4	-4%[46.1 µM]
Cc1ccc(S(=O)(=O)Nc2cccc(CP(=O)(c3ccccc3)c3ccccc3)c2)cc1	/	/	24µM*	/	/	40%
Cc1ccc2nc(C(F)C(F)(F)F)[nH]c2c1 (stereo not drawn)	3%	/	-6%	/	/	-13%
O=S(=O)(Oc1ccccc1/C=N/n1cnnc1)c1ccccc1	1%	/	22µM*	/	/	7%
Cn1c(=O)c2c(nc(CN3CCN(C(=O)c4ccco4)CC3)n2Cc2ccccc2)n(C)c1=O	28%[38.3 µM]	-5%	13µM*	5%	12[1.84 µM]	-4%[46.1 µM]
Fc1ccc(CSc2nnc(Cc3sc(-c4ccccc4)nc3-c3ccccc3)o2)cc1	1%[38.3 µM]	-14%	-4%	-8%	-2	-15%[46.1 µM]
CCCN1CCN(C(=O)Nc2ccc(C(=O)OCC)cc2)CC1	2%[38.3 µM]	-18%	-12%	-8%	-2	-5%[46.1 µM]
Cc1ccccc1C(=O)Nc1ccc2c(c1)OCO2	-18%[38.3 µM]	18µM*	-5%	-10%	12	2%[46.1 µM]
CC1CCCN(C/C=C/c2ccccc2[N+](=O)[O-])C1 (stereo not drawn)	12%[38.3 µM]	-5%	12%	0%	8	-8%[46.1 µM]
CCn1c(SCC(=O)Nc2cccc(C)n2)nnc1-c1ccco1	0%[38.3 µM]	-4%	3%	-3%	8	11%[46.1 µM]
CCSc1ccccc1C(=O)N1CCN(c2ccc([N+](=O)[O-])cc2)CC1	16%	/	14µM*	/	/	-30%
COc1ccc(S(=O)(=O)N(C)CC(=O)NCc2ccco2)cc1	-13%[38.3 µM]	-19%	35µM*	-1%	-4	1%[46.1 µM]
COc1ccc(-c2nnc(Sc3nc4ccccc4o3)c3ccccc23)cc1	3%[38.3 µM]	-10%	2%	4%	4	-6%[46.1 µM]
CCOc1ccccc1NC(=O)COc1ccc(S(=O)(=O)NC2CCCCC2)cc1	/	/	/	/	6	/
CCCCOC(=O)n1ccc(C(=O)Nc2ccccc2OC)n1	7%[38.3 µM]	-6%	4%	-7%	8	5%[7.67 µM]
O=C(c1ccc(F)cc1F)C1CCN(c2ccc([N+](=O)[O-])cn2)CC1	/	/	20µM*	/	/	44%
Cc1ccc(NC(=O)/C=C\C(=O)NCC(=O)O)cc1C	-6%	-18%	5µM*	0%	/	5%
O=S1(=O)CCC(N=Cc2cc(Br)ccc2O)C1 (stereo not drawn)	8%[38.3 µM]	-8%	10%	-11%	2	-9%[46.1 µM]
CCOc1ccc2oc(-c3ccccc3)c(C(=O)O)c2c1	-10%[38.3 µM]	?	?	-1%	-2	-12%[46.1 µM]
O=C1CSC(=S)N1/N=C/c1ccc(Cl)c([N+](=O)[O-])c1	/	/	32µM*	/	/	-14%
CC1CCN(C(c2cccs2)c2nnnn2Cc2ccccc2)CC1 (stereo not drawn)	12%[38.3 µM]	-19%	2µM*	-4%	8	?
CCOc1cc(C)cc2oc(=O)cc(-c3ccccc3)c12	54%[38.3 µM]	-12%	22µM*	3%	11	-23%[46.1 µM]
CCOC(=O)N1CCN(C(=O)C(C)N(c2ccc(Oc3ccccc3)cc2)S(C)(=O)=O)CC1 (stereo not drawn)	23%[38.3 µM]	0%	2%	5%	4	-14%[46.1 µM]
CSc1nsc(/C=C/Nc2ccc(Cl)cc2)c1C#N	-25%[38.3 µM]	-24%	7.9µM*	-24%	5	-13%[46.1 µM]
COc1ccc(/C=C/C(=O)NCCNC(=O)c2ccccc2)cc1OC	-10%	/	?	/	/	2%

Compound activity (PubChem)
